According to PubChem BioAssay AID652010 (The Scripps Research Institute Molecular Screening Center, 2013):
About 4,100 (1.1%) of roughly 370,000 compounds were called active.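 Rule for the calls: active = inhibition above the mean over all tested compounds plus 3 SD (cut at about 3.6% in these data); inactive = the rest.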 The entries come from a sample that favours actives as a whole.

Experiment: DAX1 (NR0B1) inhibitors on StAR promoter, primary screen, cell-based, luminescence, SF-1 (NR5A1), full-length DAX-1 (AID 652010);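 note: 0% = DAX-1 cells with DMSO and 100% = cells lacking DAX-1 with DMSO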
Conditions: HEK293T StAR-luciferase reporter, SF-1/DAX-1 repression relief; at 6.8 µM; stronger effect = higher value

inhibition, inactive:
CCOC(=O)[C@]12CCCC3=C1N(CCC3)C(=O)[C@@H](CC(=O)NCc1cccs1)C2 0.02%
CN(C)c1ccc(NC(=O)CSc2n[nH]c(-c3ccco3)n2)cc1 -1.06%
O=C(CNC(=O)c1ccc2ccccc2c1)Nc1ncccc1O 1.3%
CC(C(=O)N1CCc2ccccc21)N(C)CC(=O)Nc1ccc(F)cc1 (stereo not drawn) -0.82%
CC1CCN(C(=O)c2ccc3c(=O)n4c(nc3c2)CCCCC4)CC1 -0.43%
COc1ccc(NS(=O)(=O)c2ccc(C)c(C(=O)NCC(c3cccs3)N3CCOCC3)c2)cc1 (stereo not drawn) 1.82%
Cc1ccc(S(=O)(=O)N2C[C@H]3n4c(=O)ccc(=O)n4C[C@H](OC(=O)NC4CCCC4)[C@@]3(O)C2)cc1 -0.77%
O=C(Nc1cccc(F)c1)c1coc(=O)c(Br)c1 0.24%
CC(NS(=O)(=O)c1ccc(OCC(=O)N2CCCC2)cc1)c1ccccc1 (stereo not drawn) 0.22%
NS(=O)(=O)c1ccc(CCNC(=O)c2ccc(Cl)cc2[N+](=O)[O-])cc1 -0.5%
O=C(CCc1nnc2ccc(NCc3ccco3)nn12)Nc1cc(F)ccc1F 1.27%
CCCCNC(=O)C[C@H]1C[C@@]2(C(=O)OC)C(=C[C@H](COCc3ccccc3)O[C@@H]2C)N(Cc2ccc(Cl)cc2Cl)C1=O -0.49%
N#Cc1c(NC(=O)c2ccc(N3CCOCC3)c([N+](=O)[O-])c2)sc2c1CCCC2 0.44%
CC(=NCC1CCCO1)c1c(O)[nH]c(=O)[nH]c1=O (stereo not drawn) 1.34%
COCCCNC(=O)c1ccc(CNS(=O)(=O)c2ccc(NC(C)=O)cc2)cc1 -0.22%
Cc1ccc(-c2nc3c(C)cc(Br)cn3c2Cc2ccccc2)cc1 -0.26%
CC(C)(C)C1CCC(=NNC(=O)c2ccc(Br)o2)CC1 (stereo not drawn) 2.87%
O=C(Nc1ccc(S(=O)(=O)N2CCCCC2)cc1)c1cnccn1 0.17%
CCCN1C(=O)c2[nH]nc(-c3ccccc3)c2C1c1ccccc1 (stereo not drawn) -1.18%
Cc1ccccc1CN1CCCCC(NC(=O)c2cccc(C#N)c2)C1=O (stereo not drawn) -1.4%
CCOC(=O)[C@]12CCCCC/C=C\1N(Cc1ccc(OC)cc1)C(=O)[C@H]2CC(=O)N1CCOCC1 -0.42%
CN[C@H]1C[C@H]2c3cc(N4CCOCC4)ccc3CCN2C[C@H]1[C@H](C)O -0.26%
Cc1cc(=O)[nH]c(SCC(=O)Nc2ccc(Cl)cc2C)n1 0.86%
Cc1ccnc(NC(=O)C(C)N2C(=O)c3ccccc3C2=O)c1 (stereo not drawn) -0.27%
CN(C)S(=O)(=O)c1cccc(C(=O)N/N=C\c2ccco2)c1 0.25%
Cc1c(NC(=O)C(=O)N/N=C/c2cccs2)c(=O)n(-c2ccccc2)n1C 0.14%
CN1CCN(NC(=O)c2ccc(S(=O)(=O)N3CCCCCC3)cc2)CC1 -0.23%
Cc1ccc(C(=O)O/N=C(\N)c2ccccn2)cc1Cl 1.79%
CN1CCN(C(=O)c2ccc(NC(=O)c3ccc(Br)o3)cc2)CC1 0.03%
CCN(CC)CCN(C(=O)c1ccc(N2C(=O)CCC2=O)cc1)c1nc2cc3c(cc2s1)OCO3 1.06%
CCC(=O)Nc1ccc2c(c1)C(=O)N(C)[C@H]1CC[C@H](CC(=O)NCCOC)O[C@@H]1CO2 0.92%
O=CN1CCN(C(=O)c2ccc(Br)o2)CC1 -0.07%
Cc1cc2oc(C(=O)Nc3c(C)n(C)n(-c4ccccc4)c3=O)c(C)c2cc1Cl -0.22%
COc1ccccc1Oc1ccc(N/C=C2/CCCC2=O)cc1 0.78%
COc1ccccc1N(C)S(=O)(=O)c1ccc(C(=O)NC2CCCCCC2)cc1 -0.26%
Cc1ccc(NC(=O)C2(N3CCC3=O)CCCCC2)cc1 -0.08%
COc1ccc(CN2C/C(=C/c3ccccc3)N3C(=O)C[C@@H](c4ccccc4)N=C23)c(OC)c1 -0.16%
CCN(CCCNC(=O)c1ccc2c(c1)NC(=O)CN2C)c1cccc(C)c1 -0.89%
COc1ccc([C@H]2OC(=O)C[C@H]2C(=O)N2CCN(c3ccccc3F)CC2)cc1OC 0.35%
Cc1ccc(CN2CCCCC(NC(=O)C3CCCCC3)C2=O)cc1 (stereo not drawn) -1.69%
COC(=O)C1=C(C(=O)OC)C2C=C(C(C)C)C1C(=O)C2(C)O (stereo not drawn) 2.32%
COc1ccccc1C(=O)CSc1nnc(-c2ccccn2)n1-c1ccccc1 -0.86%
COc1ccc(NC(=O)C2=CC(c3ccc(OC)c(OC)c3)=NS(=O)(=O)N2C)cc1 -5%
C=CCN1C(=O)[C@@H](CC(=O)N2CCN(C(=O)c3ccco3)CC2)[C@]2(C(=O)OC)CCCCC=C12 0.15%
COc1ccc(C(=O)OCC(=O)Nc2cc(C)on2)cc1F -1.4%
CN(C)Cc1cn(-c2ccc(-c3noc4c3C(=O)N(CC(=O)N3CCOCC3)CC4)cc2)nn1 -0.33%
O=C(Cn1c(=O)sc2ccccc21)Nc1ccc2c(c1)OCCO2 -1.14%
Nn1c(SCC(=O)N2c3ccccc3Sc3ccccc32)nnc1-c1n[nH]c2c1CCC2 -0.89%
O=S(=O)(NCC1CCCO1)c1ccc2ccccc2c1 (stereo not drawn) -0.46%
C/C(Cc1ccccc1)=N\NC(=O)CNC(=O)c1ccc2c(c1)OCCO2 0.38%
COc1ccc(NC(=O)CN2C(=O)CSc3ccc(S(=O)(=O)N4CCC(C)CC4)cc32)cc1 -0.14%
Cc1ccc(C)c(NC(=O)CCS(=O)(=O)c2ccccc2)c1 0.88%
COc1cccc(-c2cnc(OC(C)(C)C)nc2OC(C)(C)C)c1 -0.07%
N=c1c2c3c(sc2nc2n1CCCCC2)CCCC3 0.02%
CN(C)S(=O)(=O)c1ccc(C(=O)NCC2(N3CCOCC3)CCCCC2)cc1 3.47%
CC(=O)c1ccc(NC(=O)c2cc(-c3cccs3)on2)cc1 0.84%
O=C(CCCCCN1C(=O)C2C3C=CC(C3)C2C1=O)Nc1ccccn1 (stereo not drawn) -0.18%
O=C(Nc1ccccc1C(=O)N1CCOCC1)c1ccc(Cl)cc1 -0.37%
CC(=O)Nc1cccc(C(=O)OCN2C(=O)c3ccccc3C2=O)c1 1.3%
CC(c1c[nH]c2ccccc12)c1c(-c2ccccc2)n(C)c2ccccc12 (stereo not drawn) -0.37%
O=C(Nc1nonc1-c1ccc(Cl)cc1)c1ccco1 -0.6%
Cc1cc(Br)ccc1NC(=S)NC1CCCC1 0.19%
COc1ccc(N2C(=O)CN=C2Nc2cccc(C)c2C)cc1OC -0.59%
COc1ccc(N2CCN(CCNS(=O)(=O)c3ccc(Cl)s3)CC2)cc1 -1.29%
COc1ccc(NC(=O)CSCc2ccc([N+](=O)[O-])cc2)cc1OC 0.2%
COc1ccc(-c2ccc(CN3C(CC(C)C)C(=O)N(Cc4cn(CC5CCCCC5)nn4)CCS3(=O)=O)cc2)cc1 (stereo not drawn) 2.67%
O=NN(CCCl)C(=O)NCCc1cccc[n+]1[O-] -0.61%
N#Cc1ccc(-c2nc3cc(C#N)c(C#N)cc3nc2-c2ccccc2)cc1C#N -0.36%
Cc1ccc(-c2nnc(SCC(=O)Nc3ccc(Oc4ccccc4)cc3)n2Cc2ccco2)cc1 -2.13%
O=C(C1CCCN1S(=O)(=O)c1ccccc1)N1CCc2ccccc2C1 (stereo not drawn) -0.56%
COC(=O)[C@H](C(C)C)N(CCCc1cn(Cc2ccccc2)nn1)S(=O)(=O)c1ccc(F)cc1Br -1.67%
CCOC(=O)[C@@]12CCC3=C1N(CCC3)C(=O)[C@H](CC(=O)N1CCN(C(=O)c3ccco3)CC1)C2 0.29%

inhibition, active:
Cc1cc(C(=O)NCCc2ccc(Cl)cc2)c(C)o1 5.45%
Cc1cc(C)c(C)c(S(=O)(=O)N2CCN(C(=O)c3ccc4c(=O)n5c(nc4c3)CCC5)CC2)c1C 5.04%
CCc1ccc(NC(=O)N2CCc3ccccc3C2)cc1 6%
O=C(NC(=S)Nc1ccc(Cl)cc1Cl)C1CC1 5.23%
CC(=O)c1ccc(NC(=O)CCc2nnc3ccc(NCc4ccco4)nn23)cc1 4.34%
COc1ccc(/C=C/C(=O)Nc2ccc(C34CC5CC(CC(O)(C5)C3)C4)cc2)cc1OC 8.95%
O=C(Nc1ccccc1)Nc1nc2ccccc2s1 9.89%
CC1CCN(C(=O)COC(=O)c2cc(=O)[nH]c3ccccc23)CC1 9.38%
CCCCOc1ccc(-c2nnc(-c3ccco3)o2)cc1 4.13%
O=C(O)c1ccc(N/N=C/c2cn(-c3ccccc3)nc2-c2cccs2)cc1 6.23%
COc1ccccc1CCC(=O)OCC(=O)N1CCN(S(=O)(=O)c2ccc(C)cc2C)CC1 4.53%
Cc1ccc(-n2cc3ccc([N+](=O)[O-])cc3n2)cc1 4.78%
COc1ccc(Nc2ncc(F)c(N3CCOCC3)n2)cc1 4.78%
COc1ccc(-c2cn3ccsc3n2)cc1 4.57%
O=C(Nc1ccccc1)c1ccc2c(c1)OCCCO2 14.7%
Cc1ccc(NC(=O)c2cnc(SCC(=O)NCC3CCCO3)n(C)c2=O)cc1 (stereo not drawn) 3.81%
Fc1ccccc1/C=N/Nc1cc(N2CCCCC2)ncn1 3.71%
Cc1ccc(S(=O)Cc2ccc(C(=O)N3CCN(C4CCCCC4)CC3)o2)cc1 (stereo not drawn) 5.98%
CCOc1ccc2cc(C#N)c(SCC(=O)OC)nc2c1 3.71%
C=CCn1c(C)cc(C(=O)CN2C(=O)c3ccccc3C2=O)c1C 3.9%
C/C(=N\NC(=O)c1ccccc1F)c1ccccn1 6.14%
